Most compounds without a hit are left out; they make up all but 6.6% or so of the library.
FBA Mtb inh: Mtb FBA enzyme inhibitors, primary screen, biochemical, fluorescence, strain H37Rv | Fructose-bisphosphate aldolase (Mycobacterium tuberculosis (strain ATCC 25618 / H37Rv)), … | purified M. tuberculosis FBA, fluorescence read-out | inhibition, % at 1 µM | actives 2.3% (n = 360,000); in the data active = inhibition above about 27%
Anthrax LF inh2: Bacillus anthracis LF protease inhibitors, primary screen, biochemical, multiplex microsphere, MLPCN library; multiplex microsphere protease cleavage assay; AID 588501, 2011; inhibition, % at 10 µM; actives 0.12% (n = 360,000)
BoNT-A LC inh2: BoNT/A light chain protease inhibitors, primary screen, biochemical, flow cytometry, MLPCN library | Botulinum neurotoxin type A light chain protease (Clostridium botulinum A str. ATCC 3502) | multiplex microsphere protease substrate cleavage | inhibition, % at 10 µM | actives 0.17% (n = 360,000) | AID 588499, 2011
GDH-TPI inh: GDH-TPI coupling enzyme inhibitors, primary screen, artefact control for M. tuberculosis FBA inhibitor project, biochemical, absorbance, full deck; AID 588335, 2011; actives 1.2% (n = 360,000); inhibition, % at 4.8 µM; GDH-TPI coupled enzyme counterscreen, NADH absorbance; in the data active = inhibition above about 30%
Autofluor counter: counter-screen for toxin protease inhibitors: compound fluorescence. compound autofluorescence counterscreen, microsphere flow cytometry; hits give high values. fluorescence intensity (no concentration beside the values). actives 3.1% (n = 360,000). AID 624483; in the data active = fluorescence intensity above about 16000; inconclusive = no clear call, values can overlap the other calls
BoNT F protease: BoNT/F light chain protease inhibitors, primary screen, biochemical, flow cytometry, MLPCN library; Botulinum neurotoxin type F light chain protease (Clostridium botulinum); Multiplex microsphere protease cleavage assay; inhibition, % at 10 µM; actives 0.22% (n = 360,000); in the data active = inhibition above about 35%, passing the limit was not always enough; inconclusive = no clear call, values can overlap the other calls
A number is an active result; i = inactive; ? = inconclusive; nt = no result shown; + = active, no number. Rule as the data show it, unless noted: active = inhibition above about 30%; inconclusive = no clear call, values can overlap the other calls; inactive = below that.

SMILES | FBA Mtb inh | Anthrax LF inh2 | BoNT-A LC inh2 | GDH-TPI inh | Autofluor counter | BoNT F protease
CCOC(=O)c1ccc(Nc2cc(C)nc3ncnn23)cc1 | i | i | i | i | i | i
CCOC(=O)c1ccc(NS(=O)(=O)c2c(C)[nH]c(C)c2C(=O)N2CCCCC2)cc1 | i | i | i | i | i | i
Cc1ccc(N2CS(=O)(=O)/C(=C/N(C)C)C2=O)cc1 | i | i | i | i | 21872 | i
O=C1C(Cc2cccc([N+](=O)[O-])c2)SC(=Nc2ccccc2)N1c1ccccc1 (stereo unspecified) | i | i | i | i | i | i
C=CCNc1oc(-c2ccc(Cl)cc2)nc1C#N | i | i | i | i | i | i
COC(=O)Cc1c(C)c2ccc(OC(C)C)cc2oc1=O | + | i | i | i | i | i
Cc1cc(C(=O)NNC(=S)NC2CCCCC2)cs1 | i | i | i | i | i | i
CC(=O)c1ccc(OC(C)C)c(Cc2c(O)nc(N)[nH]c2=O)c1 | i | i | i | i | i | i
CC1CCN(CC(=O)NCc2ccccc2)CC1 | i | i | i | i | 22476 | i
CN(C)S(=O)(=O)c1ccc(-c2csc(N/N=C/c3ccco3)n2)cc1 | i | i | i | 33 | i | i
Nc1nc2cc3c(cc2cc1C(=O)NCc1ccc(F)cc1)OCO3 | nt | i | i | nt | i | i
Cc1cc(C)n(C(C[N+](=O)[O-])c2ccc(Cl)cc2)n1 (stereo unspecified) | i | i | i | i | i | i
C/C(=N\OC(=O)c1ccc(Cl)cc1)c1nccs1 | i | i | i | i | 24861 | i
Cn1c(=O)c2[nH]c(C(O)c3ccc(Cl)cc3)nc2n(C)c1=O (stereo unspecified) | i | i | i | i | i | i
O=C(Cn1nc(C(=O)O)c2ccccc2c1=O)Nc1cccc(S(=O)(=O)N2CCCC2)c1 | i | nt | nt | i | nt | nt
CCOC(=O)c1cc(C(=O)OCC)c2ccccn2c1=O | + | i | i | i | i | i
CCn1c(CSc2nc3ccccc3s2)nnc1SCC(N)=O | i | i | i | i | 20063 | i
COc1ccc(-c2cc(=O)oc3c(C)c(OCc4nn[nH]n4)ccc23)cc1 | i | i | ? | i | 23374 | i
N#CCCN1CCN(C(=S)c2ccc(-c3cccc(Cl)c3)o2)CC1 | i | i | i | 39.2 | i | i
Oc1c(Br)cc(/C=N/n2c(-c3ccccc3)n[nH]c2=S)c(O)c1Br | i | i | i | 36 | i | ?
COc1ccccc1OCCCC(=O)Nc1nnc(C2CCCO2)s1 (stereo unspecified) | i | i | i | i | i | i
Cc1nc(NC(=O)COc2ccccc2)sc1C(=O)Nc1cccc(Cl)c1 | i | i | ? | i | 24209 | i
CCCCOCCCNC(=O)C[C@@H]1C[C@@]2(C(=O)OC)CCCCC=C2N(Cc2cccc3ccccc23)C1=O | nt | i | i | nt | i | i
Cc1ccc(CN2CCN(CC(=O)NCc3ccccc3)CC2)cc1 | i | i | i | i | i | ?
Cc1ccc(-c2c3c([nH]c(=S)c2C#N)CCCC3)o1 | i | i | ? | i | 24820 | i
SMILES | FBA Mtb inh | Anthrax LF inh2 | BoNT-A LC inh2 | GDH-TPI inh | Autofluor counter | BoNT F protease
CC1CCCCN1Cc1c(O)ccc2c(=O)c(-c3nc4ccccc4s3)coc12 (stereo unspecified) | i | i | i | i | i | i
C/C(=N\NC(=O)c1ccccc1Cl)c1c(O)n(C2CCCCC2)c(=O)[nH]c1=O | i | i | i | 37 | i | i
O=C(NCc1ccc(F)cc1)c1ccc(CS(=O)(=O)Cc2ccc(F)cc2)o1 | i | i | i | i | i | i
N#Cc1c(-c2cccc(Cl)c2)[nH]c(=S)[nH]c1=O | i | i | i | i | i | i
C=CCc1cccc2cc(C(=O)NC(C)(C)C)c(=O)oc12 | i | i | i | i | i | i
COC(=O)c1sc(-c2ccc(Cl)cc2)cc1NC(=O)c1ccccc1C(=O)O | i | nt | nt | 31.7 | nt | nt
CCCc1cc(C(N)=O)c(NC(=O)c2ccco2)s1 | i | i | i | i | 16987 | i
CCc1cc2c(=O)c(-c3ccc4c(c3)OCO4)coc2c(CN(C)C)c1O | i | i | i | i | i | i
COc1cccc(C(=O)C2CN(c3ccccc3)CC2c2ccc(Cl)cc2)c1 (stereo unspecified) | i | i | i | i | 21602 | i
CCN(CC)c1nc2ccccc2n2cnnc12 | i | i | i | i | 23917 | i
CCOc1ccc(NC(=O)c2ccc(NS(=O)(=O)c3cccs3)cc2)cc1 | i | i | i | i | i | i
O=C(Nc1ccc2oc(-c3ccccc3F)nc2c1)c1cncc(Br)c1 | i | i | i | i | i | i
CCNC(=O)n1nccc1C(C)Oc1ccc(Cl)cc1 (stereo unspecified) | i | i | i | i | 21790 | i
Cc1ccc([C@H]2C[C@H](n3cc(C4CC4)nn3)[C@@H](O)CN2C(=O)C2CCCCC2)cc1 | i | i | i | i | i | i
Cc1ccccc1OCC(=O)Nc1ccc2c(c1)COC2=O | i | i | i | i | 20173 | i
O=C(Nc1cccc(C(F)(F)F)c1)c1cc2ncc(Br)cn2n1 | i | i | i | i | 22276 | i
Cc1cc(NC(=O)C(C)SCC(=O)N(C)CC(=O)Nc2ccc(Br)cc2C)no1 (stereo unspecified) | i | i | i | i | i | i
COc1ccc(NC(=O)c2sc3nc(-c4cccnc4)ccc3c2N)cc1OC | i | i | i | 43 | i | ?
O=C(Nc1cc(Cl)cc(Cl)c1)C(c1ccccc1)N1CCCCC1 (stereo unspecified) | i | i | i | i | i | i
Cc1cc(Cl)c(S(=O)(=O)Nc2ccc3c(c2)OCO3)cc1OCC(N)=O | i | i | i | i | i | i
CC(C)C(=O)Nc1nc(-c2ccc(S(=O)(=O)N3CCOCC3)cc2)cs1 | 59 | i | i | i | ? | i
COc1ccc(NC(=O)c2sc3nc(-c4cccnc4)ccc3c2N)cc1 | i | nt | nt | 39 | nt | nt
CC1(C)C2([N+](=O)[O-])CN3CC1([N+](=O)[O-])CN(C2)C3c1ccccc1 (stereo unspecified) | i | i | i | i | 22107 | i
CC1(C)CC(=O)C(N=Nc2ccc(S(=O)(=O)N3CCOCC3)cc2)=C(O)C1 | i | i | i | i | i | i
CN(C)c1ccc(CNC(=O)CC[C@H]2O[C@@H](n3cnc4c(NC(=O)c5ccccc5)ncnc43)[C@H](O)[C@@H]2O)cc1 | i | i | i | nt | i | i
COCCn1c(SCC#N)nnc1-c1ccccc1O | i | i | i | i | 20776 | i
CCOC(=O)C1CCCN(C(=O)c2cc(S(=O)(=O)N(C)C)ccc2N2CCCC2)C1 (stereo unspecified) | i | i | i | i | ? | i
Cc1ccc(-c2nc(CCN3C(=O)c4ccccc4C3=O)cs2)cc1 | i | i | ? | i | 23490 | i
N#Cc1cc2c(=O)n3ccccc3nc2n(Cc2cccnc2)c1=O | + | i | i | i | i | i
